Screens: PubChem BioAssay, several laboratories
Rows were chosen to be rich in hits. Some 1.6% of all compounds tested hit in one or more screens of this group.
eIF4H inh: inhibitors of RNA binding by human eIF4H | Q15056 | eIF4H fluorescence polarization binding assay | inhibition, % at 35 µM | 0.94% of 290,000 active | AID 2012;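 also: calls also rest on retests at 20 µM and on dose response follow-up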
PABP1 MLLE inh: inhibitors of microRNA-mediated deadenylation, human PABP1 MLLE binding; GST-MLLE / FITC-PAM2 fluorescence polarization; 0.36% of 360,000 active; inhibition, % at 20 µM; P11940; in the data active = inhibition above about 35%, passing the limit was not always enough;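 also: plate controls were DMSO wells with GST-MLLE for no effect and wells lacking GST-MLLE protein for full effect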
PERK inh: human PERK inhibition, primary cell-based screen; Q9NZJ5; CHO PERK-DD fusion, SEAP luminescence translation reporter; inhibition, % at 5.6 µM; 0.17% of 220,000 active; AID 1416;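 active = inhibition above the mean inhibition of all tested compounds plus 3 SD, set separately per screening campaign, cut at about 2.9% in these data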;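 also: PERK kinase domain activated by AP20187 dimerizer at 100 nM; 0% = DMSO with dimerizer and 100% = rapamycin at 8.4 µM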
eIF4E-4G inh: blocks eIF4E binding to eIF4G | 0.37% of 220,000 active | inhibition, % at 21.7 µM | TR-FRET eIF4E-eIF4GI(517-606) binding, 2 h;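 active = inhibition above about 30%, limit read from the data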;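 also: 0% = full FRET control wells and 100% = background wells lacking eIF4GI fragment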
PABP polyA inh: blocks human PABP binding to poly(A) RNA; P11940; fluorescence polarization; inhibition, % at 35 µM; 1% of 290,000 active; AID 2014;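 also: calls also rest on retests at 20 µM and on dose response follow-up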
Starred values were filed as active, the others as inactive. Unless noted, no rule for the calls is given here.

Screening CC(/C=N/n1c(-c2cccnc2)n[nH]c1=S)=C\c1ccco1 returned eIF4H inh 75.9*, PABP1 MLLE inh 1.7, PERK inh 0.5, eIF4E-4G inh -0.2 and PABP polyA inh 50.9*.
`CN=C1SC(CC(=O)Nc2ccccc2F)C(=O)N1C` (stereo not drawn) gave eIF4H inh -8.5, PABP1 MLLE inh 1.0, PERK inh 4.4*, eIF4E-4G inh 0.2 and PABP polyA inh -1.0.
Screening O=C1c2ccccc2COc2ccc(O)cc21 returned eIF4H inh 51.4*, PABP1 MLLE inh 8.4, PERK inh 1.4, eIF4E-4G inh 0.5 and PABP polyA inh 34.0.
`COc1cc(/C=C2\SC(N)=NC2=O)cc(Cl)c1O` gave eIF4H inh 53.8, PABP1 MLLE inh -111.2 and PABP polyA inh 11.3*.
For CC(S(=O)(=O)c1ccccc1)S(=O)(=O)c1ccccc1 the results were PABP1 MLLE inh 0.6.
`CCC(CC)C1C(C#N)=C(N)Oc2cc(C)oc(=O)c21` (stereo not drawn) gave eIF4H inh -6.7, PABP1 MLLE inh -7.6, PERK inh 0.1, eIF4E-4G inh 7.3 and PABP polyA inh 7.3.
For COc1ccc(-c2csc(NNC3=NCCCCC3)n2)cc1 the results were eIF4H inh 6.8, PERK inh 0.4, eIF4E-4G inh -2.4 and PABP polyA inh 3.2.
For CCC(C)Sc1nc2ccccc2c(=O)[nH]1 (stereo not drawn) the results were eIF4H inh 3.2, PABP1 MLLE inh -3.6, PERK inh 0.8, eIF4E-4G inh -2.8 and PABP polyA inh 9.0.
For COC(=O)C1=C(C(=O)OC)C(c2ccccc2O)c2sc(=O)[nH]c2S1 (stereo not drawn) the results were eIF4H inh -3.6, PABP1 MLLE inh 45.5*, PERK inh 0.8, eIF4E-4G inh -0.6 and PABP polyA inh 1.9.
CCn1c(SCC(=O)N/N=C/c2c[nH]c3ccccc23)nnc1-c1ccc(Cl)cc1 was read as eIF4H inh active, PABP1 MLLE inh -8.0, PERK inh 0.7, eIF4E-4G inh 3.6 and PABP polyA inh 90.7.
`COc1ccc(OC)c(/C=c2\sc3nc(-c4cccs4)nn3c2=O)c1` gave eIF4H inh inconclusive, PABP1 MLLE inh 35.3, PERK inh 1.4, eIF4E-4G inh -16.1 and PABP polyA inh -0.4.
Screening CC(C)(C)c1ccc(C(=O)NC(=S)Nc2ccc(N3CCOCC3)cc2)cc1 returned eIF4H inh 5.3, PABP1 MLLE inh 34.2, PERK inh 1.5, eIF4E-4G inh 1.2 and PABP polyA inh 52.2*.
For Cc1cc2c(c(=O)n1Cc1ccco1)C(c1cccnc1)C(C#N)=C(N)O2 (stereo not drawn) the results were eIF4H inh 124.4*, PABP1 MLLE inh 2.5, PERK inh 2.6, eIF4E-4G inh -4.5 and PABP polyA inh 123.4*.
For Cc1cc(NC(=O)CSc2c[nH]c3ccccc23)no1 the results were eIF4H inh 6.9, PABP1 MLLE inh 21.2 and PABP polyA inh -9.1.
For Cc1cccc(Oc2cc([N+](=O)[O-])cc3c2C(=O)Nc2ccccc2O3)c1 the results were eIF4H inh 56.8, PABP1 MLLE inh -22.4, PERK inh 0.2, eIF4E-4G inh 2.9 and PABP polyA inh 4.9.
Screening COc1ccc(C(=O)Nc2ccc(C(=O)Nc3cccnc3)cc2)cc1 returned eIF4H inh -12.9, PABP1 MLLE inh -11.2 and PABP polyA inh -16.9.
`CC(C)OC(=O)[C@H]1[C@H](c2ccc(Cl)cc2)[C@@](C#N)(C(N)=O)[C@@H]2C=CC(C(N)=O)=CN21` gave eIF4H inh 53.3*, PABP1 MLLE inh 2.0, PERK inh 0.7, eIF4E-4G inh 4.1 and PABP polyA inh 64.0*.
`O=C(C[n+]1ccccc1)c1ccc(NC(=O)c2ccccc2)cc1` gave eIF4H inh -4.9, PABP1 MLLE inh -121.4, PERK inh 0.7, eIF4E-4G inh 19.4 and PABP polyA inh 71.8*.
Screening Cc1ccc(S(=O)(=O)Cc2ccc(C(=O)N3CCN(c4ccccn4)CC3)o2)cc1 returned eIF4H inh 13.7, PABP1 MLLE inh -13.4, PERK inh 0.4, eIF4E-4G inh 4.2 and PABP polyA inh 3.4.
Screening O=C(CSc1nnc(CNC(=O)c2c(F)cccc2Cl)o1)NCCc1ccccc1 returned eIF4H inh 2.5, PABP1 MLLE inh 17.0 and PABP polyA inh 4.3.
Cn1cccc1C(=O)OCC(=O)Nc1sccc1C#N was read as PABP1 MLLE inh -33.3.
`O=C(O)CN1C(=O)/C(=C\c2cc(Br)ccc2OCc2ccc([N+](=O)[O-])cc2)SC1=S` gave eIF4H inh 67.9*, PABP1 MLLE inh 16.4 and PABP polyA inh 37.6*.
Cc1nc2cc(NC(=O)C3COc4ccccc4O3)ccc2s1 (stereo not drawn) was read as eIF4H inh -2.3, PABP1 MLLE inh -101.0, PERK inh -0.3, eIF4E-4G inh 6.4 and PABP polyA inh 54.6*.
Screening Cc1cccc(N(C2C=CS(=O)(=O)C2)S(=O)(=O)c2ccccc2)c1 (stereo not drawn) returned eIF4H inh -0.8, PABP1 MLLE inh 2.8, PERK inh -0.3, eIF4E-4G inh 0.7 and PABP polyA inh 1.5.
`CCOC(=O)N1CCC(NC(=O)C2CCCN(S(=O)(=O)c3ccc4c(c3)oc(=O)n4C)C2)CC1` (stereo not drawn) gave eIF4H inh -3.4, PABP1 MLLE inh 4.0, PERK inh -0.1, eIF4E-4G inh -1.1 and PABP polyA inh 4.6.
COc1ccc2cc(CN(CCc3ccccc3)Cc3nnnn3Cc3ccco3)c(=O)[nH]c2c1 was read as eIF4H inh 54.9*, PABP1 MLLE inh -14.9, PERK inh -1.1, eIF4E-4G inh -6.1 and PABP polyA inh 37.2*.
For O=[N+]([O-])c1ccc(SCCc2ccncc2)cc1 the results were eIF4H inh -5.4, PABP1 MLLE inh 28.6, PERK inh 1.7, eIF4E-4G inh 2.3 and PABP polyA inh 6.7.
`CCNc1nc(Oc2ccc(Cl)cc2Cl)cc(C(F)(F)F)n1` gave eIF4H inh 0.6, PABP1 MLLE inh 7.0, PERK inh 1.8, eIF4E-4G inh 4.4 and PABP polyA inh 4.0.
`CCCOc1ccc(C(=O)NCC(c2cccs2)N(C)C)cc1` (stereo not drawn) gave eIF4H inh -9.4, PABP1 MLLE inh 10.6, PERK inh -0.5, eIF4E-4G inh -1.7 and PABP polyA inh -14.7.
`N#CC1=C2N=C(N)c3ccccc3N2C2=C(C(=O)CCC2)C1c1ccc(F)cc1` (stereo not drawn) gave eIF4H inh 40.1, PABP1 MLLE inh -10.2, PERK inh -1.1, eIF4E-4G inh 94.0* and PABP polyA inh 22.1.
For CN(C)S(=O)(=O)c1cccc(-c2nn(-c3ccccc3)cc2/C=C2\SC(=S)NC2=O)c1 the results were eIF4H inh inconclusive, PABP1 MLLE inh -82.4, PERK inh 0.4, eIF4E-4G inh 17.1 and PABP polyA inh active.
Screening CCc1nnc(NC(=O)CCC(=O)N2CCN(S(=O)(=O)c3ccc(OC)cc3)CC2)s1 returned eIF4H inh -3.5, PABP1 MLLE inh -2.4 and PABP polyA inh -4.6.
